SMN2 splice enh: increases expression of the SMN2 splice variant. HEK293 SMN2-luciferase splicing reporter, luminescence, 30-36 h. Potency, µM (highest dose often 46.1 µM), inactives show top-dose activity change, positive = activation, usual class: activators. 210,000 compounds, 2.8% hits. AID 1458; note: % of control where 0% means no effect; nearly all actives have a fitted effect of over 55% in size
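HEK293 cells carry an SMN2 […]–luciferase reporter in which exon 7 inclusion puts luciferase in frame. Cells were plated 10-12 h before compound addition, then incubated 30-36 h at 37C. ONE-Glo luminescence was read; sodium butyrate at 4.5 mM final served as control.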
NPC1 promoter act: NPC1 promoter activation; 320,000 compounds, 2.4% hits; Huh7 NPC1 promoter luciferase reporter, 24 h; Potency, µM (series often up to 9.22 µM), without a hit: at the top dose activation, hits mostly activators; note: % of control where 0% means no effect; nearly all actives have a fitted effect of over 60% in size
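Cells: Huh7 expressing luciferase under the NPC1 promoter, 1500/well. Seeded 2 h, compound added, incubated 24 h at 37 °C. Luciferase reagent, 10 min ambient, then luminescence.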
Rab9 promoter act: activates the Rab9 promoter. 320,000 compounds, 2.8% hits. AID 485297. Potency, µM (doses to about 9.22 µM), for the others: top-dose activation, negative = inhibition, most hits filed as activators. Huh7 Rab9 promoter-luciferase reporter, luminescence, 24 h; note: % of control where 0% means no effect; nearly all actives have a fitted effect of over 60% in size
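Using Huh7 cells stably transfected with Rab9 promoter–luciferase, compounds were incubated 24 h at 37 °C, 5% CO2; luciferase luminescence was read 10 min after reagent addition.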
ELG1 genotox: inducers of genotoxicity in HEK293T ELG1-luciferase cells | Potency, µM (highest dose often 46 µM), without a hit: top-dose activity change, positive = activation, hits mostly activators | 330,000 compounds, 1.3% hits | HEK293T ELG1-luciferase reporter, luminescence, 16 h; note: % of control where 0% means no effect; nearly all actives have a fitted effect of over 60% in size
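16 hr compound incubation (37 °C, 5% CO2) of HEK293T cells carrying luciferase-tagged ELG1; luciferase then measured by ONE-Glo luminescence after 30 min at RT.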
FLuc modulator: counter-screen for miR-21 project: firefly luciferase inhibitors or activators | P08659 | purified FLuc, Km substrates, luminescence inhibition | Potency, µM (top dose mostly 57.5 µM), inactives show at the top dose activity change, negative = inhibition, most hits filed as inhibitors | 360,000 compounds, 6.9% hits;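 note: plate controls were vehicle for no effect and reference inhibitor for full effect; nearly all actives have a fitted effect of over 55% in size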
Target sequence (P08659 whole entry, looked up): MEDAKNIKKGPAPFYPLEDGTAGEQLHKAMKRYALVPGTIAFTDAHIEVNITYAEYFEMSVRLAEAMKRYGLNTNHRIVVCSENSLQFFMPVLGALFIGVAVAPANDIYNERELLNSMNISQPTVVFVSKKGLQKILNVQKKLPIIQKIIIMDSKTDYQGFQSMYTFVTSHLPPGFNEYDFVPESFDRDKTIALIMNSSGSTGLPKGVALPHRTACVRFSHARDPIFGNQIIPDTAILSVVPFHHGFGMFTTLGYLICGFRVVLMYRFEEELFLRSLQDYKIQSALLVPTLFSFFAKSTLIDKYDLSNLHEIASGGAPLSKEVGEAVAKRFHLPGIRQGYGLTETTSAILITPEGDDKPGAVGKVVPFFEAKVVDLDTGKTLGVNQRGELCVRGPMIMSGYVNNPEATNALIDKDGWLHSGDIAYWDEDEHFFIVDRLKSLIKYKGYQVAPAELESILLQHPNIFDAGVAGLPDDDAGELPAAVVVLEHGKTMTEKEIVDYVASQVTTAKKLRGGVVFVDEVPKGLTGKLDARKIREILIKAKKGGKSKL
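Purified P. pyralis luciferase (10nM final) with 10uM D-luciferin and 10uM ATP (Km levels) in 50mM Tris acetate pH 7.5, 10mM Mg acetate, 0.01% Tween-20, 0.05% BSA; qHTS 6-point titration, ~60 µM downward; luminescence read.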
Numbers without * were called inactive; u = inconclusive; x = not tested or not shown; [ ] = another dose, or the depositor's remark. Rows were chosen to be rich in hits. Some 7.5% of all compounds tested hit in one or more screens of this group. Calls come from the whole dose curve; as a rule, active = well fitted curve in the direction sought with a large enough effect; inconclusive = small, poorly fitted or top-dose-only effect, or another doubt; inactive = no such curve, though single readings can be large; an effect the other way counts as inactive or inconclusive. Potency is the fitted concentration of half-maximal effect.

SMILES	SMN2 splice enh	NPC1 promoter act	Rab9 promoter act	ELG1 genotox	FLuc modulator
CC(C)(C)OC(=O)N1CCC(c2c(C(=O)N3CCN(C(=O)c4ccco4)CC3)cnn2-c2ccccc2Cl)CC1	x	x	x	x	-4%
C/C(CC(=O)Nc1cc(C)ccn1)=N\NC(=O)c1cccc(C)c1O	x	-10%	14%	5.8µM*	u
Cn1ncc(N=Cc2ccccc2)c1C(N)=O	x	-1%	12%	2%	-1%
Cc1ccc(C)c(/C=N/Nc2ccccn2)c1	19%	-11%	-1%	14%	u
N/C(=N\OC(=O)c1ccc(F)cc1)c1ccc(Br)cc1	19%	u	u	u	2.7µM*
CCOC(=O)c1ccc(NC(=O)c2ccc(NC(=O)c3ccccc3)cc2)cc1	u	-4%	-4%	u	-1%
Fc1cccc(Cl)c1CNc1ccc(N2CCCC2)cc1	-12%	14%	17%	6%	9.5µM*
O=C(CSc1nc2ccccc2s1)Nc1ccc(N2CCOCC2)c(Cl)c1	-7%	0%	1%	7%	u
CCn1c(O)c(N=NC(=O)c2cccs2)c2ccccc21	1%	u	2%	-9%	17µM*
CC(=O)Nc1cccc(/C(C)=N/NC(=O)c2ccc(O)cc2)c1	8%	4%	2%	0%	u
CCCNC(=O)c1noc2c1CCc1ccccc1-2	16µM*	u	u	u	19µM*
CCOc1ccc(C(=S)N2CCCC2)cc1OC	-15%	-3%	-5%	-1%	4%
COc1ccc(C(=O)Oc2ccc(C(C)=O)cc2)c(OC)c1	7%	-1%	3%	9%	12µM*
N#CC(C(=O)NC1CCCCC1)=C1CCCCCC1	10%	-3%	1%	-2%	-2%
C(=N\c1nccs1)/c1cccnc1	15%	-5%	1%	4%	-2%
COc1ccc(CN2C(=O)c3ccccc3C(/C=N\OCc3ccc(F)cc3)C2=O)cc1 (configuration not stated)	-52%	-2%	3%	-7%	21µM*
Clc1ccc(-n2ncc3c(NC4CCCC4)ncnc32)cc1	x	x	x	x	0.85µM*
COc1ccc2[nH]cc(CCNS(=O)(=O)c3ccccc3)c2c1	x	-1%	-7%	-1%	-4%
CCOC(=O)c1ccc(N/C=C2\CCCCC2=O)cc1	u	4µM*	2.5µM*	2.3µM*	2.7µM*
CC1CCN(c2ccc(-c3cccc(NS(=O)(=O)c4ccc(F)cc4F)c3)nn2)CC1	x	x	x	x	1.7µM*
Cc1ccc(-c2csc(N/N=C/C=C/c3ccccc3)n2)cc1	1%	-3%	0%	0%	-13%
O=C(CNc1ccc(Br)cc1)c1ccc(O)cc1	x	-7%	0%	14%	u
CC(=O)Nc1cc(Cl)c(N=Cc2ccc(O)cc2O)cc1Cl	14%	3%	0%	3%	5%
COc1ccc(N=C2S/C(=C\c3cc(C)n(C)c3C)C(=O)N2C)cc1	-14%	-4%	0%	10%	0%
Cc1cc2c(NC(=O)Nc3ccc(C(C)(C)C)cc3)cccc2nn1	x	-2%	-8%	-6%	12µM*
SMILES	SMN2 splice enh	NPC1 promoter act	Rab9 promoter act	ELG1 genotox	FLuc modulator
Cc1cccc(C(=O)Oc2ccc(/C=N/O)cc2)c1	1%	26%	15%	u	7.6µM*
CCOC(=S)SCc1cn2ccc(C)cc2n1	-31%	-4%	0%	0%	24µM*
O=C(COc1ccc2ccccc2c1)Nc1ccncc1	x	2%	-12%	-2%	9.5µM*
COc1ccc(CNC(=O)C(C)n2c(=O)cc(C)c3c(C)nn(-c4ccccc4)c32)cc1 (configuration not stated)	x	x	x	x	-1%
CC(=O)Nc1ccc(NC(=O)CSc2nnc(NC(=O)c3ccc(Br)o3)s2)cc1	x	-3%	-3%	6%	2.1µM*
Cc1ccc2nc(-c3ccc(NC(=O)CN4CCN(C(=O)c5ccco5)CC4)cc3)sc2c1	u	u	u	u	4.8µM*
O=C(NCc1cccs1)c1ccncc1	4%	-1%	3%	-3%	1%
O=C(CNCc1ccccc1Cl)Nc1ccc2c(c1)OCCO2	x	3.2µM*	2.8µM*	u	21µM*
O=C(Oc1ccc(Br)cc1)c1n[nH]c(=O)c2ccccc12	-1%	-1%	1%	0%	1%
Nc1cccc2c1C(=O)N(C(=O)/C=C/c1cccc(F)c1)C2=O	15%	-8%	-4%	0%	21µM*
COc1ccc(OCc2cccc(C(=O)Nc3cc(C)on3)c2)cc1	0.2µM*	0.1µM*	0.1µM*	u	3.8µM*
O=C(NNC(=O)c1ccco1)c1ccccc1	u	0%	-3%	13%	-2%
CC1(C)Cc2c(sc(NC(=O)c3ccco3)c2C(=O)O)CO1	u	u	u	u	6.7µM*
CCOc1c(Br)cc(C(=O)N2CCCN(C)CC2)cc1OC	x	-5%	1%	0%	0%
COC(=O)c1ccc(OCC(=O)c2cccc(OC)c2)cc1	5.6µM*	u	u	u	24µM*
Cc1oc(-c2cc(F)cc(F)c2)nc1CN1CCN(C(=O)c2ccco2)CC1	x	-6%	0%	-2%	-1%
CC1(C)CC(=O)C/C(=N/Nc2nc3ccccc3s2)C1	-3%	-1%	-1%	17%	u
Cc1ccc(OC(F)F)c(NC(=O)Nc2ccc3c(c2)OCO3)c1	x	4%	6%	-5%	u
Cc1cc(C)nc(N/N=C/c2ccc(Cl)cc2)n1	x	22%	5%	-16%	u
Nc1nnc(SCC(=O)Nc2cccnc2Cl)s1	x	2%	-6%	-4%	-8%
Cc1cccc(N/N=C/c2ccccc2O)c1	11µM*	u	4µM*	u	6µM*
O=[N+]([O-])c1cc(Cl)ccc1-c1nc(-c2ccccc2)no1	17%[1.84 µM]	3.5µM*	3.2µM*	u	1.2µM*
C/C=C\C=C/C(=O)Nc1cccc(C2=NOC3(C2)C[C@@H](C(N)=O)N(C(=O)CCCCC)C3)c1 (some centres not stated)	x	-39%	-5%	2%	13µM*
CN(C)c1cc[n+](CC(=O)c2ccc(OC(F)F)cc2)cc1	x	-16%	-22%	-7%	-1%
CCc1ccc(C(c2c(C)nn(-c3ccccc3)c2N)c2c(C)nn(-c3ccccc3)c2N)cc1	-48%	-7%	-1%	-3%	0%
SMILES	SMN2 splice enh	NPC1 promoter act	Rab9 promoter act	ELG1 genotox	FLuc modulator
COc1ccc(-c2cc(C(=O)NCc3ccco3)c3ccccc3n2)c(OC)c1	x	-4%	0%	-13%	u
COc1ccccc1NC(=O)Cn1c(=O)n(CC2CCC(C(=O)NCCc3ccccc3)CC2)c(=O)c2ccccc21 (configuration not stated)	-11%	x	x	x	0%
O=C(Nc1ccc(C(=O)N2CCN(c3ccccc3F)CC2)cc1)c1nsc2ccccc12	x	x	x	x	5.4µM*
CCOc1ccc(/C=C/C(=O)NC2CCCCC2)cc1	x	19%	17%	7%	u
COc1ccc(C(=O)NC2=NCCS2)cc1	x	2.2µM*	2.8µM*	u	19µM*
CC(C)c1ccc(OCC(=O)Nc2ccc(S(=O)(=O)Nc3ccccn3)cc2)cc1	x	3%	0%	-2%	u
